Bioassay records deposited in PubChem BioAssay by Broad Institute.
PfHsp90 yeast 2 – growth inhibition of PfHsp90-expressing yeast, primary screen, antimalarial PfHsp90 inhibitor project, S. cerevisiae, BacTiter-Glo luminescence, single point, set 2. 310,000 tested, 0.32% active. BacTiter-Glo ATP, 48 h; yeast lacking PDR1 and PDR3 efflux regulators. AID 504621, 2011. inhibition, % at 9.4 µM;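 active means every replicate shows inhibition above about 80%, whatever the replicate mean, limit read from the data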;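 further: 0% = DMSO neutral controls and 100% = 20 µM radicicol positive controls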
SIRT5 block – SIRT5 desuccinylase inhibitors, primary screen, biochemical, fluorescence imaging, single point, set 5 | NAD-dependent protein deacylase sirtuin-5, mitochondrial (Homo sapiens), Q9NXA8 | Purified SirT5, succinyl-peptide AMC, trypsin-coupled fluorescence | inhibition, % at 15 µM | 330,000 tested, 1.1% active | AID 652115, 2013; in the data active means inhibition above about 15%
Target sequence (Q9NXA8 whole entry, looked up): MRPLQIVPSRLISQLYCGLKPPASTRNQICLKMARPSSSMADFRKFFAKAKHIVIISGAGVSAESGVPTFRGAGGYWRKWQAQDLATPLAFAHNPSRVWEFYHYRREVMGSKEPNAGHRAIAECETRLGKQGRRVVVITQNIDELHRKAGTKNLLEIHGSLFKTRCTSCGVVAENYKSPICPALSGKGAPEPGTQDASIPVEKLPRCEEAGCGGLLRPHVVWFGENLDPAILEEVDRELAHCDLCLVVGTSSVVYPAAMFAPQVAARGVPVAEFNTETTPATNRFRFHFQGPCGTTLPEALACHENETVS
NSD2 HMT inh – NSD2 histone methyltransferase inhibitors, primary screen, biochemical, AlphaScreen, single concentration, set 2; NSD2 peptide methylation, 120 min; 310,000 tested, 0.54% active; inhibition, % at 12.5 µM; Histone-lysine N-methyltransferase NSD2 (Homo sapiens), O96028; in the data active means inhibition above about 50%
CASP6 VEID inh – human caspase-6 inhibitors, primary screen, biochemical, VEID-R110 fluorescence, single point, set 2 | AID 686996, 2013 | inhibition, % at 12.5 µM | 350,000 tested, 0.53% active | P55212 | purified caspase-6, Z-VEID-R110 cleavage fluorescence;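 active means mean inhibition across replicates at least about 35%, with every replicate also reaching that limit, limit read from the data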;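 further: 0% = median of neutral control wells and 100% = no fluorescence left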
Target sequence (P55212 24-179 limits assumed): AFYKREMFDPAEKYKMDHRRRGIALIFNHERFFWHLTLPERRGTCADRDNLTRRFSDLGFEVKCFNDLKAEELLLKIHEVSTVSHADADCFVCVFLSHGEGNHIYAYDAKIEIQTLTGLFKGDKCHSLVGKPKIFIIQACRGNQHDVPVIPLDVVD
Target sequence (P55212 194-293 limits assumed): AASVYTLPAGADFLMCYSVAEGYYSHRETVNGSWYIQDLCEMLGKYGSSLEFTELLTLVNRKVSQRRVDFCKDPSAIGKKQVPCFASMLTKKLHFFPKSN
ARNT-TACC3 inh – disruptors of ARNT/TACC3 protein interaction, primary screen, biochemical, AlphaScreen, single concentration; AlphaScreen His-ARNT PAS-B/GST-TACC3 binding, luminescence; TACC3 fragment carries E629A point mutation; 390,000 tested, 0.66% active; AID 623870, 2012; inhibition, % at 9.99 µM;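 active means mean inhibition of replicates at least 50% and at least half of replicates each reaching 50%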;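 further: 0% = complete ARNT plus TACC3 wells and 100% = ARNT alone without TACC3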
ARNT Alpha ctr – AlphaScreen signal interference compounds, dose response, artefact control for ARNT-TACC3 interaction inhibitor project, biochemical, luminescence, cherry-pick; 1,200 tested, 50% active; His-ARNT PASB-GST AlphaScreen artifact counter-screen; shares compounds with ARNT-TACC3 inh; AC50, µM (titrated, usually from 68 µM), for the others: top-dose activity change, negative = signal decrease;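 active means every separate test run was called active for a drop in luminescence, with AC50 within twice the top valid dose, actives reach about 71 µM in these data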
* = called active by the depositor; nt = not tested or not shown; + = active, no number; [ ] = dose if it differs, or a comment. In the library only some 2.1% were active in any assay of this set; here they are far more common.

SMILES | PfHsp90 yeast 2 | SIRT5 block | NSD2 HMT inh | CASP6 VEID inh | ARNT-TACC3 inh | ARNT Alpha ctr
CCOc1cccc(/C=N/NC(=O)c2cccnc2)c1O | -1 | -4 | 1 | -13 | 56* | nt
Cc1coc2c(C)c3oc(=O)c(CCC(=O)N[C@@H](C)C(=O)N[C@@H](Cc4ccccc4)C(=O)O)c(C)c3cc12 | -1 | 26* | nt | 16 | 74* | -36%
Oc1c(C(c2ccccc2Cl)N2CCCC2)ccc2cccnc12 (stereo unspecified) | 119* | 0 | 11 | -5 | 74* | 8.4µM*
CC(C)(C)[C@H]1C=C(C(=O)N2CCCCCCC2)O[C@@H](OCc2ccc(CO)cc2)C1 | nt | 3 | nt | -3 | nt | nt
CN1C(=O)c2cc(NC(=O)Nc3cccc(Cl)c3)ccc2OC[C@@H]2O[C@H](CC(=O)O)CC[C@H]21 | nt | -2 | nt | 5 | 0 | nt
Fc1ccc(-c2ccc(CNCc3ccccn3)o2)cc1 | 2 | -2 | 0 | -1 | 61* | -29%
C[C@@H]1CN([C@@H](C)CO)C(=O)c2cc(NS(=O)(=O)c3cn(C)cn3)ccc2O[C@@H]1CN(C)CC1CCCCC1 | nt | 2 | nt | -3 | -12 | nt
C[C@@H]1CN([C@H](C)CO)C(=O)Cc2cc(NC(=O)CCC(F)(F)F)ccc2O[C@H]1CN(C)Cc1ccncc1 | nt | 9 | nt | -2 | 3 | nt
CCN(CC)c1ccc(C=NNC(=O)c2cc(-c3ccc(C)c(C)c3)n[nH]2)c(O)c1 | nt | nt | 0 | nt | nt | nt
O=C(NCCCNCCCNC(=O)c1ccc(/C=N/O)nc1)c1ccc(/C=N/O)nc1 | -16 | -6 | -33 | -45 | 56* | 66µM*
O=C(C[C@H]1C[C@@H]2c3cc(NC(=O)C4CCOCC4)ccc3O[C@@H]2[C@@H](CO)O1)NCCc1ccccc1 | nt | 0 | nt | 1 | -12 | nt
c1ccc(CNc2nc(-c3ccccc3)nc3ccccc23)cc1 | 2 | -1 | -3 | 0 | -9 | nt
O=c1c2ccccc2sn1-c1cccc(Cl)c1 | nt | 0 | nt | 0 | nt | nt
Cc1ccc(C2CCN(C(=S)Nc3cccc(C)c3)C2)cc1 (stereo unspecified) | -9 | nt | nt | 7 | 58* | -12%
O=C(NCCS(=O)(=O)N1CCN(c2ccccc2)CC1)c1ccc(Br)o1 | 12 | -2 | -9 | 0 | -20 | nt
CCCNC(=O)N(C)C[C@H]1Oc2ncc(C#Cc3ccncc3)cc2C(=O)N([C@H](C)CO)C[C@@H]1C | nt | -5 | nt | -3 | 12 | nt
COc1ccc(/C=N/Nc2nnc(-c3ncc[nH]3)c3ccccc23)cc1 | -9 | nt | nt | nt | -3 | nt
COc1ccc(/C=N/NC(=O)c2cc[n+]([O-])cc2)cc1 | -4 | 2 | -3 | -1 | 0 | nt
O=C(NC1CC1)c1cccc(S(=O)(=O)Nc2ccccc2F)c1 | 12 | 1 | 1 | 0 | -5 | nt
CCCCCCn1cc(CN2CC(N3CCCC3)CS2(=O)=O)nn1 (stereo unspecified) | nt | -3 | nt | 0 | nt | nt
Cc1ccccc1CS(=O)(=O)Cc1ccc(C(=O)NCc2ccccn2)o1 | -1 | nt | -2 | nt | 53* | -13%
COc1cccc(/C=N/NC(=O)c2ccc3nc[nH]c3c2)c1O | 2 | 9 | -1 | 2 | 63* | -20%
C/C(CC(=O)Nc1ccc(F)cc1)=N\NC(=O)c1ccccn1 | -66 | 2 | -2 | -1 | 22* | -7%
CC(=O)NC(c1cccs1)c1cc([N+](=O)[O-])c2cccnc2c1O (stereo unspecified) | -10 | 4 | 2 | 25 | 60* | 6.9µM*
COCC#Cc1cnc2c(c1)C(=O)N([C@@H](C)CO)C[C@@H](C)[C@@H](CN(C)C(=O)CN1CCOCC1)O2 | nt | 1 | nt | -1 | -5 | nt
SMILES | PfHsp90 yeast 2 | SIRT5 block | NSD2 HMT inh | CASP6 VEID inh | ARNT-TACC3 inh | ARNT Alpha ctr
CC(C)NC(=O)N(C)C[C@H]1Oc2ncc(C#CC3CC3)cc2C(=O)N([C@@H](C)CO)C[C@@H]1C | nt | -7 | nt | -1 | -15 | nt
O=C(N/N=C/C=C/c1ccco1)c1cnccn1 | 29 | nt | -3 | 22 | 62* | -9%
CCC(=O)N1CC(=O)N2[C@H](CO)[C@H](c3ccc(-c4cccnc4)cc3)[C@H]2C1 | nt | 0 | nt | -1 | nt | nt
Cc1cc(NC(c2cccnc2)c2ccc3cccnc3c2O)no1 (stereo unspecified) | -16 | nt | 0 | nt | 63* | 11µM*
CCN(CC)c1ccc(/C=N/NC(=O)c2ccc3nc[nH]c3c2)c(O)c1 | -73 | nt | 2 | nt | 55* | 41µM*
Cc1ccc(Nc2c(-c3ccccn3)nc3cc(C)ccn23)cc1 | 4 | -1 | nt | 2 | 62* | 13µM*
C[C@H]1CN([C@@H](C)CO)C(=O)c2cccc(NC(=O)Nc3cccc4ccccc34)c2O[C@@H]1CN(C)S(=O)(=O)c1ccc(Cl)cc1 | nt | -2 | nt | -1 | 53* | 25µM*
CCOC(=O)C(NCc1ccccn1)(NC(=O)c1cccnc1)C(F)(F)F (stereo unspecified) | 4 | nt | 0 | nt | 66* | -16%
CCOc1ccc(Cl)cc1C(c1c(C)[nH][nH]c1=O)c1c(C)[nH][nH]c1=O | 5 | -1 | 27 | 1 | + | 4%
O=S(=O)(N[C@@H]1CC[C@@H](CCn2cc(-c3ccccc3F)nn2)O[C@@H]1CO)c1ccc(Cl)cc1 | nt | -1 | nt | 9 | 8 | nt
CO[C@H]1CN(C)C(=O)c2cc(NS(=O)(=O)c3cn(C)cn3)ccc2OC[C@@H](C)N(C)C[C@@H]1C | nt | nt | nt | nt | 0 | nt
CC(Oc1ccc2ccccc2c1)C(=O)N/N=C/c1cccnc1 (stereo unspecified) | -11 | -3 | 1 | nt | 1 | nt
O=C(O)c1cc(-c2ccccc2)n(-c2ccccc2)n1 | 3 | nt | nt | nt | -5 | nt
O=C(NCCCn1ccnc1)C(=O)NCC1OCCN1S(=O)(=O)c1ccc(Cl)cc1 (stereo unspecified) | -40 | 1 | nt | -54 | 58* | 70µM*
O=S(=O)(c1ccccc1)c1nc(-c2ccco2)oc1Nc1ccccc1 | 20 | -2 | -1 | -5 | + | 62µM*
O=C(O)CCNc1cc(N2CCN(C(=O)c3ccco3)CC2)c2noc3c2c1C(=O)c1ccccc1-3 | -5 | 2 | nt | 26 | 53* | 19µM*
CCN(C(=O)COc1cccc2cccnc12)C1CCS(=O)(=O)C1 (stereo unspecified) | -1 | 5 | 41 | 13 | 53* | -11%
CN1CCN(C(c2ccccn2)c2cc(Cl)c3cccnc3c2O)CC1 (stereo unspecified) | 103* | -1 | 22 | -10 | 52* | 21µM*
CCCCNC(=O)c1cc(-c2ccccc2)on1 | nt | nt | nt | nt | nt | 5%[38 µM]
c1ccc(-c2cn(C[C@H]3CC[C@@H]([C@@H]4CC[C@H](Cn5cc(-c6ccccn6)nn5)O4)O3)nn2)nc1 | -19 | nt | nt | nt | 66* | 11µM*
